Experimental data reported in PubChem BioAssay (Tox21).
Inconclusive results are not listed. Calls of active or inactive are those of the source. Unless noted, calls come from the whole dose curve; as a rule, active = well fitted curve in the direction sought with a large enough effect in the repeat runs; inconclusive = weak or mixed curves; inactive = no such curve, though single readings can be large; an effect the other way counts as inactive or inconclusive.

Key:
[1] = qHTS assay to identify small molecule antagonists of the sonic hedgehog signaling (Shh) pathway (AID 1259369; calls by dose curve; note: nearly all actives have a fitted effect of over 45% in size)
Procedure, shortened: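 Luminescence readout: firefly Luc under Gli1 response element in 3T3Gli1-Luc cells (NIH/3T3 clone). Antagonist mode, stimulation by conditioned medium; compound exposure 24hr at 37 C, 5% CO2.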

[2] = molecular target: Estrogen receptor beta (Homo sapiens) (UniProt Q92731); assay: qHTS assay to identify small molecule agonists of the estrogen receptor beta (ER-beta) signaling pathway (AID 1259377; active = well fitted activation curve with a large enough effect in the signal ratio in the repeat runs, not every such curve was filed as active; the % refers to the signal ratio)
Sequence of Estrogen receptor beta (Homo sapiens) (Q92731 whole entry, looked up): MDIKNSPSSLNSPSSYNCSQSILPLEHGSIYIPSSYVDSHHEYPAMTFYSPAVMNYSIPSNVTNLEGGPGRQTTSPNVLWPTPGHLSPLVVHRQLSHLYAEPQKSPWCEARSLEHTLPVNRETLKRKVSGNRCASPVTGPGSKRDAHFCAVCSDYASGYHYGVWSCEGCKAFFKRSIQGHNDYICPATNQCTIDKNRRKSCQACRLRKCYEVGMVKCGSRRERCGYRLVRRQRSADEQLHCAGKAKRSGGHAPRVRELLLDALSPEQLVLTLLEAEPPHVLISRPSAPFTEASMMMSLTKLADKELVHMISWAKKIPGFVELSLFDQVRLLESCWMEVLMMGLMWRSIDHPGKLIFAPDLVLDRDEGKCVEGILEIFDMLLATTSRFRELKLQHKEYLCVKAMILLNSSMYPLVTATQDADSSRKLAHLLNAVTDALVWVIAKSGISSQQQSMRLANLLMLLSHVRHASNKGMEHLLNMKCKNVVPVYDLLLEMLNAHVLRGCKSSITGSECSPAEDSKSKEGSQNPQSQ
Procedure, shortened: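 Beta-lactamase reporter readout: fluorescence of LiveBLAzer B/G FRET substrate after 2 h at room temperature, following 16 h compound treatment of ER-beta-UAS-bla HEK293T cells at 37C in 2% charcoal-stripped FBS medium.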

[3] = molecular target: Estrogen receptor beta (Homo sapiens) (UniProt Q92731); assay: qHTS assay to identify small molecule antagonists of the estrogen receptor beta (ER-beta) signaling pathway (AID 1259378; active = well fitted inhibition curve with a large enough effect in the signal ratio in the repeat runs, not every such curve was filed as active; the % refers to the signal ratio)
Procedure, shortened: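 ER-beta-UAS-bla HEK293T cells in 2% charcoal-stripped FBS medium treated with compound plus 1nM final 17-beta-estradiol for 16 hr at 37C. Beta-lactamase reporter read by FRET substrate fluorescence after 2 hours at room temperature.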

[4] = qHTS assay to identify small molecule agonists of the androgen receptor (AR) signaling pathway in the presence of an antagonist - cell viability counter screen (AID 1259379);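 note: MDA-kb2 human breast cancer cells carrying an MMTV luciferase reporter; series mostly up to about 92 µM; nearly all actives have a fitted effect of over 25% in size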
Procedure, shortened: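 Viability counter screen: CellTiter-Fluor fluorescence, measured in the same wells as the luciferase read-out. MDA-kb2 cells, 3,000/well, with nilutamide at 3.0uM final and compounds at 15 concentrations, 16 hr at 37C, 0% CO2.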

[5] = qHTS assay to identify small molecule agonists of the estrogen receptor beta (ER-beta) signaling pathway - cell viability counter screen (AID 1259380); note: nearly all actives have a fitted effect of over 30% in size
Procedure, shortened: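 Luminescence read-out (CellTiter-Glo, 30 min, room temp) taken in the same wells as the beta-lactamase reporter assay; ER-beta-UAS-bla HEK293T cells exposed to DMSO-dissolved compounds for 16 hr at 37C in 2% charcoal-stripped FBS medium.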

[6] = qHTS assay to identify small molecule antagonists of the estrogen receptor beta (ER-beta) signaling pathway - cell viability counter screen (AID 1259382); note: series mostly up to about 92 µM; nearly all actives have a fitted effect of over 55% in size
Procedure, shortened: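 Luminescent ATP read-out (CellTiter-Glo, 30 min, RT) taken in the same wells as the bla reporter assay. HEK293T ER-beta-UAS-bla cells in 2% charcoal-stripped FBS were exposed to compounds with 1nM E2 for 16 hr at 37C.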

[7] = qHTS assay to identify small molecule agonists or antagonists of the thyroid stimulating hormone receptor (TSHR) signaling pathway - wild type cell line counter screen (AID 1259384; calls by dose curve)
Procedure, shortened: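 Wild-type Hek293 cells, 800/well, 18 h at 37C, then compound with Ro20-1724 for 30 min RT. cAMP by HTRF (cAMP-d2/anti-cAMP cryptate), 1 h RT, fluorescence read. 15 concentrations, triplicates.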

[8] = molecular target: Thyrotropin receptor (Homo sapiens) (UniProt P16473); assay: qHTS assay to identify small molecule antagonists of the thyroid stimulating hormone receptor (TSHR) signaling pathway (AID 1259385; calls by dose curve; note: nearly all actives have a fitted effect of over 20% in size)
Sequence of Thyrotropin receptor (Homo sapiens) (P16473 whole entry, looked up): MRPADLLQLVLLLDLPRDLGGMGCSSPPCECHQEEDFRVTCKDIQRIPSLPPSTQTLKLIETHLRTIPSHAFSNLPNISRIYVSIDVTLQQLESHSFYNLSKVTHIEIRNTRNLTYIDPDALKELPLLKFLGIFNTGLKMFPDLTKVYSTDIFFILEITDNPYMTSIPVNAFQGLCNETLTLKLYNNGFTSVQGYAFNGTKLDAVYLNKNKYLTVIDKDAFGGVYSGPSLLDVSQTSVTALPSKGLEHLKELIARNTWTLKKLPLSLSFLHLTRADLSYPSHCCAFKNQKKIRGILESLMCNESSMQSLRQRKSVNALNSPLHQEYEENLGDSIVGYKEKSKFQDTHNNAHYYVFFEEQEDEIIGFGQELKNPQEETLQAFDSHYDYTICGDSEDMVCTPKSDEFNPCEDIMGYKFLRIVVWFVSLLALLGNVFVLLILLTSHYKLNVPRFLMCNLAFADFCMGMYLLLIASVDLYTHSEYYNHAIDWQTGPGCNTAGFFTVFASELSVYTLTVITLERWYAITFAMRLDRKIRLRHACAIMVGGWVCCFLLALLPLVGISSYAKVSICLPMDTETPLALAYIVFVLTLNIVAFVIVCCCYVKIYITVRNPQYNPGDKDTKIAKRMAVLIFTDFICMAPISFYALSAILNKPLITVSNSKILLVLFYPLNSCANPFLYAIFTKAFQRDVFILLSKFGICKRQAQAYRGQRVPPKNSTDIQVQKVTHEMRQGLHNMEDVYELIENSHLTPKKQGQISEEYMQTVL
Procedure, shortened: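 TSHR-HEK293 cells (800/well) plated 18 h, then compounds with Ro20-1724 and TSH at 1.5 ng/mL final, 30 min at room temperature. cAMP quantified by HTRF (cAMP-d2/anti-cAMP-cryptate, 1 h); 15 concentrations in triplicate.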

[9] = qHTS assay to identify small molecule agonists of the estrogen receptor alpha (ER-alpha) signaling pathway in the presence of an antagonist - cell viability counter screen (AID 1259386);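 note: series mostly up to about 92 µM; cells exposed to compounds for 22 h at 37 °C before the viability read; nearly all actives have a fitted effect of over 30% in size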
Procedure, shortened: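 Read-out: CellTiter-Fluor fluorescence after 1hr reagent incubation, measured in the same wells as the luciferase readout. VM7Luc4E2 cells were exposed to 15 compound concentrations with 10.0nM ICI-182,780 for 22hr at 37C.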

[10] = molecular target: Progesterone receptor (Homo sapiens) (UniProt P06401); assay: qHTS assay to identify small molecule antagonists of the progesterone receptor (PR) signaling pathway (AID 1346795; active = well fitted inhibition curve with a large enough effect in the signal ratio in the repeat runs, not every such curve was filed as active; the % refers to the signal ratio)
Sequence of Progesterone receptor (Homo sapiens) (P06401 whole entry, looked up): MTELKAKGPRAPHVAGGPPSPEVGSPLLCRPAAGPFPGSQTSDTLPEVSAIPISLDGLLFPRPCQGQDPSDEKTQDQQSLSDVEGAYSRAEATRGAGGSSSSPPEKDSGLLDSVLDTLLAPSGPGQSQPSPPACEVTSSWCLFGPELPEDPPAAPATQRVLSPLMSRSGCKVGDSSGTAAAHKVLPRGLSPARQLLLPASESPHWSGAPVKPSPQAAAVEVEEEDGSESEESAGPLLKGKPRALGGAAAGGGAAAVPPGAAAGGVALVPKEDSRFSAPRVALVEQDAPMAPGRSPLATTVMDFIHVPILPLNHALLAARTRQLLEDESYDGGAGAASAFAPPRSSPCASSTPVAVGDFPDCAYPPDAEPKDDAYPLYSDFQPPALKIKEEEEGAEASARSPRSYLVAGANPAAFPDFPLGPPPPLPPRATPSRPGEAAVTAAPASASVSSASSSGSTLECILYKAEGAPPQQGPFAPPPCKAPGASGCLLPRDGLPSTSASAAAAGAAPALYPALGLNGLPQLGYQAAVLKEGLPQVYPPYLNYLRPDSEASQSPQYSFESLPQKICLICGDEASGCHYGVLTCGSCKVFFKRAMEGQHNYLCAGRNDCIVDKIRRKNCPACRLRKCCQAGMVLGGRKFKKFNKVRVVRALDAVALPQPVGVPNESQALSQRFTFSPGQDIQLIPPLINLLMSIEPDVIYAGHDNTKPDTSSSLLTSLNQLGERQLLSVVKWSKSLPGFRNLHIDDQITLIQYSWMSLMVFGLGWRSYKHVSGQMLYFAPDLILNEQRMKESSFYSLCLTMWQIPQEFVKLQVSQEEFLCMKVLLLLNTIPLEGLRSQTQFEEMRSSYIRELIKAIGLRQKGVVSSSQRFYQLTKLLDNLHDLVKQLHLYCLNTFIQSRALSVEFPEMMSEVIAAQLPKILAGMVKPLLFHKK
Procedure, shortened: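 Beta-lactamase reporter, HEK293T PR-UAS-bla line; 2% charcoal-stripped FBS; 6 hr pre-incubation, 37C/5% CO2. Compound + R5020 1 nM final, 16 hr. LiveBLAzer B/G FRET substrate, 2 hr RT; fluorescence intensity read.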

[11] = qHTS assay to identify small molecule agonists of the progesterone receptor (PR) signaling pathway - cell viability counter screen (AID 1346799; calls by dose curve; note: nearly all actives have a fitted effect of over 45% in size)
Procedure, shortened: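 HEK293T PR-UAS-bla, 3,000 cells/well, 2% charcoal-stripped FBS; 6 h settle, compound 16 h at 37C/5% CO2; LiveBLAzer 2 h RT, then CellTiter-Glo 30 min RT, luminescence read.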

[12] = qHTS assay to identify small molecule antagonists of the TGF-beta/Smad signaling pathway - cell viability counter screen (AID 1346824); note: nearly all actives have a fitted effect of over 50% in size
Procedure, shortened: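 SBE-bla HEK 293T cells, incubated overnight, then compound plus 0.25 ng/mL TGF-beta1 (stock added) for 5 hr at 37 C. Viability was read in the same wells by CellTiter-Glo luminescence after 30 min at room temperature.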

[13] = qHTS assay to identify small molecule agonists of the TGF-beta/Smad signaling pathway (AID 1346859; active = well fitted activation curve with a large enough effect in the signal ratio in the repeat runs, not every such curve was filed as active; the % refers to the signal ratio; note: series mostly up to about 77 µM)
Procedure, shortened: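 Read-out: fluorescence at 460 and 530 nm (405 nm excitation) after a 2 hr room-temperature incubation with beta-lactamase FRET substrate. SBE-bla HEK 293T cells had been treated with test compounds for 5 hr at 37 C.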

[14] = molecular target: Progesterone receptor (Homo sapiens) (UniProt P06401); assay: qHTS assay to identify small molecule agonists of the progesterone receptor (PR) signaling pathway (AID 1346784; calls by dose curve; note: nearly all actives have a fitted effect of over 30% in size)
Procedure, shortened: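 HEK 293T PR-UAS-bla reporter cells, 2% charcoal-stripped FBS; 6 hr settle at 37C/5% CO2, compound (DMSO) 16 hr, LiveBLAzer B/G FRET substrate 2 hr RT, fluorescence intensity read.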

[15] = qHTS assay to identify small molecule antagonists of the progesterone receptor (PR) signaling pathway - cell viability counter screen (AID 1346798); note: series mostly up to about 92 µM; nearly all actives have a fitted effect of over 50% in size
Procedure, shortened: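 Luminescence readout (CellTiter-Glo, 30 min, RT) of viability in PR-UAS-bla HEK293T cells exposed to compound and R5020 agonist for 16 hr at 37C, 5% CO2; run in the same wells as the beta-lactamase reporter read.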

[16] = molecular target: Thyrotropin-releasing hormone receptor (Homo sapiens) (UniProt P34981); assay: qHTS assay to identify small molecule antagonists of the thyrotropin-releasing hormone receptor (TRHR) signaling pathway (AID 1346877; active = well fitted inhibition curve with a large enough effect in the repeat runs, not every such curve was filed as active; note: series mostly up to about 51 µM)
Sequence of Thyrotropin-releasing hormone receptor (Homo sapiens) (P34981 whole entry, looked up): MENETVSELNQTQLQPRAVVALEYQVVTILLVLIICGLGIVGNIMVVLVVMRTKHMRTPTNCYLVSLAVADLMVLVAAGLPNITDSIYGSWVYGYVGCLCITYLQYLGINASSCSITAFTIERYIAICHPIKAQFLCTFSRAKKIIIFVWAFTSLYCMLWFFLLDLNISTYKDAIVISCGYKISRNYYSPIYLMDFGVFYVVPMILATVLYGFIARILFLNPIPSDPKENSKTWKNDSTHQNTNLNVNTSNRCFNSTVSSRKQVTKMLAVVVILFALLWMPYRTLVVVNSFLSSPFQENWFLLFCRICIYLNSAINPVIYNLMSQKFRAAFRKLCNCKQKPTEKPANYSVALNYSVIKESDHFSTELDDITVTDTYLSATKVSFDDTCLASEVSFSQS
Procedure, shortened: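 HEK293/TRHR cells, 18 h, 37 °C; Ca2+ dye 2 h; cpd 5 min RT; TRH 1 nM final; fluorescence read 3 min, 1 s intervals; 15 concs, triplicate.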

[17] = molecular target: Thyrotropin-releasing hormone receptor (Homo sapiens) (UniProt P34981); assay: qHTS assay to identify small molecule agonists of the thyrotropin-releasing hormone receptor (TRHR) signaling pathway (AID 1346891; calls by dose curve;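 note: HEK293 cells expressing TRHR with calcium dye readout; series mostly up to about 58 µM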)
Procedure, shortened: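 HEK293/TRHR cells, 1500 per well, 18 h 37 °C; Ca dye 2 h 37 °C; pin-tool compound addition (agonist mode); kinetic fluorescence 3 min, 1 s reads; 15 concentrations, triplicate.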

[18] = molecular target: Estrogen receptor (Homo sapiens) (UniProt P03372); assay: qHTS assay to identify small molecule agonists of the estrogen receptor alpha (ER-alpha) signaling pathway in the presence of an antagonist (AID 1259383; calls by dose curve; note: top concentration of the series differs between compounds; nearly all actives have a fitted effect of over 15% in size)
Sequence of Estrogen receptor (Homo sapiens) (P03372 whole entry, looked up): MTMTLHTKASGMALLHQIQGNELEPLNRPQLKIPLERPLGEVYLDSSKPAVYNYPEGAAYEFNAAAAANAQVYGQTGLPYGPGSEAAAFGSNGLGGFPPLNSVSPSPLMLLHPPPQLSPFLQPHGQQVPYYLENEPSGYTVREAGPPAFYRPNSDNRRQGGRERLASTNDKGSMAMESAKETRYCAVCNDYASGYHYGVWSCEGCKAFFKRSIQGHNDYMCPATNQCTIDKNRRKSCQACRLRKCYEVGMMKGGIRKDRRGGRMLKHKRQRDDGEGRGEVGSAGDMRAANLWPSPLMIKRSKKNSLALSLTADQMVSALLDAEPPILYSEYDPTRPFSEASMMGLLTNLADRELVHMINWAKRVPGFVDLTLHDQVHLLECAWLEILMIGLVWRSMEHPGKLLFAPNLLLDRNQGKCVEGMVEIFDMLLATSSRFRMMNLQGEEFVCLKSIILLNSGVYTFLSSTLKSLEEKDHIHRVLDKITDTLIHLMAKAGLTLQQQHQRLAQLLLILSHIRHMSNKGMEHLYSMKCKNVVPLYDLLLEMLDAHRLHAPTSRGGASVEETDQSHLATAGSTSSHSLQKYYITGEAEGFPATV
Procedure, shortened: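 Luciferase luminescence (ONE-Glo, 30min at room temperature) measured in VM7Luc4E2 cells after 22hr compound exposure at 15 concentrations, with 10.0nM ICI-182,780 final present; cells express endogenous ER-alpha and carry four EREs upstream of luciferase.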

[19] = qHTS assay to identify small molecule agonists of the TGF-beta/Smad signaling pathway - cell viability counter screen (AID 1346829); note: top concentration of the series differs between compounds; nearly all actives have a fitted effect of over 45% in size
Procedure, shortened: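 Compound-treated SBE-bla HEK 293T cells (5 hr, 37 C) were assessed for viability with CellTiter-Glo in parallel with the reporter read.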

[20] = molecular target: Androgen receptor (Homo sapiens) (UniProt P10275); assay: qHTS assay to identify small molecule agonists of the androgen receptor (AR) signaling pathway in the presence of an antagonist (AID 1259381; calls by dose curve; note: nearly all actives have a fitted effect of over 15% in size)
Sequence of Androgen receptor (Homo sapiens) (P10275 whole entry, looked up): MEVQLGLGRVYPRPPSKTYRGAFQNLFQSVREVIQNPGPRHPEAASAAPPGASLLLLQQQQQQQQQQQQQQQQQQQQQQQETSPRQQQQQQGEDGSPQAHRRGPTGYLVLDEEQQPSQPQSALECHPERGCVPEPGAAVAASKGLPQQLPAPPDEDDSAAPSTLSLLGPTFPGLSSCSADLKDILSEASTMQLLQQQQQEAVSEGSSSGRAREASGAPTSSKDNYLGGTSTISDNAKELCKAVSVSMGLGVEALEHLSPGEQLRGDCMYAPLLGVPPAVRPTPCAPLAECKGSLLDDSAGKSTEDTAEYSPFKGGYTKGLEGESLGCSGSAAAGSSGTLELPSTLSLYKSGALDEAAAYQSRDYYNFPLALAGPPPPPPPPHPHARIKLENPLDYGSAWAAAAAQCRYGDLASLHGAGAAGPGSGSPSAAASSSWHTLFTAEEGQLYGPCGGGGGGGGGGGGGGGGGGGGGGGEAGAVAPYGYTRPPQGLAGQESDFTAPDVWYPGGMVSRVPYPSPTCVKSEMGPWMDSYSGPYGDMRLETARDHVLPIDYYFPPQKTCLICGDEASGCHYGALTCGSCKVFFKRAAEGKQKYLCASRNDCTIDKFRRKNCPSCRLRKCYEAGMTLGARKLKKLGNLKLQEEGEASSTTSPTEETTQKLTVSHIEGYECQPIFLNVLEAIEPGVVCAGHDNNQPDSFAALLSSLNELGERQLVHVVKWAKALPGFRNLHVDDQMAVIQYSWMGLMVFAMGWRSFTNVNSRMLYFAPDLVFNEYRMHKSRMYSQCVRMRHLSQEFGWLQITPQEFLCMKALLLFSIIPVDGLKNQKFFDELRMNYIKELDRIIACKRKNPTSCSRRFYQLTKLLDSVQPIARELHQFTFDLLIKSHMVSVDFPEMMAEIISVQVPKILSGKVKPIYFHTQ
Procedure, shortened: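 Luciferase read-out (ONE-Glo, 30min room temperature) in MDA-kb2 MMTV-reporter cells; agonist mode run in presence of AR antagonist nilutamide, 3.0uM final. Compounds tested as 15-point series, 16hr exposure at 37C, 0% CO2.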

Measured: Potency

NS(=O)(=O)Cc1noc2ccccc12
not listed: [14] | [15] | [16] | [17] | [18] | [19] | [20]
inactive: all other assays above

CCCc1ncc(C[n+]2ccccc2C)c(N)n1
not listed: [5] | [7] | [8] | [13] | [18] | [19] | [20]
inactive: all other assays above

O=[N+]([O-])c1cncn1CCN1CCOCC1
not listed: [5] | [8] | [20]
inactive: all other assays above

C=CC(C)(CCC=C(C)C)OC(=O)CC (configuration not stated)
not listed: [5] | [20]
inactive: all other assays above

CCOc1c(N2CCOCC2)cnn(C)c1=O
not listed: [5] | [10] | [12] | [15]
inactive: all other assays above

COc1cc(C(=O)OC(COCCC(C)C)CN2CCOCC2)cc(OC)c1OC (configuration not stated)
not listed: [5] | [19] | [20]
inactive: all other assays above

CN1C(C)(C)CC(O)CC1(C)C
not listed: [4] | [16] | [17] | [18] | [20]
inactive: all other assays above

O=C1CCCCCCCCCCCCCCO1
not listed: [8] | [10] | [17] | [18] | [19] | [20]
inactive: all other assays above

CC(C)(C)OC(=O)c1cccc(N)c1
not listed: [8] | [10] | [14] | [17] | [18] | [20]
inactive: all other assays above

CC(C)C1CCC(O)CC1 (configuration not stated)
not listed: [14] | [16] | [17] | [18] | [19] | [20]
inactive: all other assays above

O=C(c1ccccc1)C1(O)CCCCC1
not listed: [8] | [10] | [18] | [20]
inactive: all other assays above

CNCCO
not listed: [5] | [12] | [18] | [19] | [20]
inactive: all other assays above

CC(=O)N1C[C@H](O)C[C@H]1C(=O)O
not listed: [4] | [10] | [12] | [20]
inactive: all other assays above

CCCCCCC#CC(=O)OC
not listed: [7] | [8] | [12] | [18] | [19] | [20]
inactive: all other assays above

CCN1CCOCC1
not listed: [7] | [8] | [13] | [15] | [16] | [18] | [20]
inactive: all other assays above

C=CCCC(=O)O
not listed: [4] | [16] | [17] | [18] | [20]
inactive: all other assays above

C[C@@H]1CCC[C@H](C)N1
not listed: [4] | [16] | [17] | [18] | [20]
inactive: all other assays above

CCN[C@H]1C[C@H](C)S(=O)(=O)c2sc(S(N)(=O)=O)cc21
not listed: [5] | [10] | [20]
inactive: all other assays above
